Consider 111 compounds from ChEMBL document CHEMBL4513216, “Probing the Open Global Health Chemical Diversity Library for Multistage-Active Starting Points for Next-Generation Antimalarials” (ACS Infect Dis, 2020).

Among all 69,000 compounds or so, about 8,600 (12%) showed an effect of 50% or more. This excerpt belongs to a sample that is enriched for strong results.

The assay concerns Plasmodium berghei. Kind of assay: Screen against P. berghei liver stage (PbLuc), transformed with Luciferase, at 10uM. It is filed as functional, HepG2. The following applies: tested at 10 uM.
`CCOc1ncnc2c1CCN(C(=O)CN(C)C)CC2`: the INHIBITION is listed as 42.3%.
The figure for `CN(C)c1cc(CNc2ccc(S(=O)(=O)C(C)(C)C)nc2)ccn1` is -1.35%; for `COc1ccc2nnc(CCC(=O)NCc3cccn3C)n2n1` it is 9.57%; for `CCN(C)C[C@@H]1CN(S(=O)(=O)c2ccc(OC)cc2)C[C@@H]1CO` it is 39.4%.
The figure for `O=C(NCCCN1CCOCC1)c1cc(-c2ccccc2)[nH]n1` is -14.3%.
With `NC(=O)C(NCCc1ccc(Cl)s1)c1ccccc1` (stereo unspecified), the INHIBITION was -35.8%.
`CCN1Cc2ccccc2CC2(CCN(CC(=O)O)CC2)C1=O`: the INHIBITION is reported as 37.5%.
On to `Cc1noc([C@H]2C[C@H]3OCC[C@H]3N(Cc3ccc(F)cc3)C2)n1`, for which the INHIBITION came to 35.7%.
As for `CC(=O)NCCC(=O)NCc1cccnc1-n1cnc2ccccc21`, the figure is 60.1%.
The figure for `CC(C(=O)N1CCC(Cc2ccc(F)cc2)CC1)n1ccnc1` (stereo unspecified) is 32.8%; for `O=C(NCCCN1CCCCC1)c1n[nH]c(=O)c2ccccc12` it is 14.4%; for `Cc1cnc2n(c1=O)CC(C(=O)Nc1ccon1)CS2` (stereo unspecified) it is 61.5%.
As for `O=C(O)c1cc2c(nc1-c1ccncc1)CCN(C1CCOC1)CC2` (stereo unspecified), the INHIBITION is given as -28.2%.
As for `CN(C)Cc1ccnc(C2CN(Cc3c(F)cccc3F)CCO2)n1` (stereo unspecified), the figure is 8.53%; as for `O=c1cc(N2CCCCC2)cnn1CC(O)C(F)(F)F` (stereo unspecified), -29.1%.
As for `O=C(c1ccccn1)N1C[C@H]2CC[C@@H](C1)N(C(=O)CCc1cccs1)C2`, the figure is 21.8%; as for `c1ccc([C@@H]2CN(Cc3cccnc3)C[C@H]2c2cc[nH]n2)cc1`, 27.2%; as for `CCOC(=O)N1CCCn2nc(C(=O)NCCN(C)C)cc2C1`, -10.2%.
The figure for `COC(=O)c1ccc(-c2noc(CN(CCO)Cc3cccs3)n2)cc1` is 51%; for `Cc1nc2ccccc2n1Cc1cc(C(=O)NC2CCOC2)no1` (stereo unspecified) it is 11.1%.
With `CC(c1nc(C2CC2)no1)N1CCN(Cc2ccccc2)CC1` (stereo unspecified), the INHIBITION is reported as 27.4%.
As for `CCS(=O)(=O)N1CCC2(CC1)COC(COc1cccnc1)C2` (stereo unspecified), the INHIBITION is given as 5.63%.
As for `CCN(Cc1ccc2cccc(O)c2n1)CC1CCCO1` (stereo unspecified), the figure is -13.5%.
For the compound `COc1ccc(-c2n[nH]c(C)c2CC(=O)N2CCOCC2)cc1`, the INHIBITION is on record as 51.3%.
The figure for `CNC(=O)C1(c2cnccn2)CCCN1C(=O)c1ncccc1C` (stereo unspecified) is 19.6%; for `Fc1ccc(OCCNC2CCN(Cc3ccccn3)CC2)c(F)c1` it is 53.6%; for `Cc1cccc(CN2CCN3C(=O)NC[C@H]3C2)n1` it is -27.5%.
`CS(=O)(=O)NCCNc1ncnc2cccc(F)c12`: the INHIBITION stood at 24.9%.
As to `CCc1cnc(CNC(=O)NC2CCN(C3CCCC3)CC2)s1`, the INHIBITION is -104%.
As for `CNS(=O)(=O)c1ccc(CNC(=O)NCC2CCC2)cc1`, the figure is -75.2%; as for `COCCN1CCN(C(C(=O)O)c2ccc(SC)cc2)CC1` (stereo unspecified), 49.4%.
The figure for `Cc1ccc(CN(CCCn2ccnc2)Cc2c[nH]nc2C(C)(C)C)s1` is 70.1%; for `Cc1cnc(N2CCc3c(c(COc4cncnc4)nn3C)C2)nc1` it is 53.9%.
The figure for `CC(NCc1cnn(C)c1)c1ccc(OCc2nccn2C)cc1` (stereo unspecified) is 49.5%; for `CNC(=O)[C@H]1C[C@@H]2CN(S(=O)(=O)c3ccc(OC)cc3)C[C@@H]2N1C` it is 46.6%.
With `CNC(=O)c1cc2c(nc1NCC(C)C)CCN(S(=O)(=O)N(C)C)CC2`, the INHIBITION was found to be -23.4%.
The figure for `CC(C)c1ncncc1C(=O)N1CCN(Cc2cscn2)CC1` is 49.3%.
The figure for `COc1cc(N2CC[C@@H]3O[C@H](C(=O)NCC4CC4)C[C@@H]32)ncn1` is -22.1%.
The figure for `CCCSc1ncc(-c2nccn2CCO)cn1` is 35.1%; for `O=C1CCC(=O)N1CCN1CCN(c2cc(F)ccc2F)CC1` it is 79.1%; for `O=C(CN1CCCCCC1)N1CCc2nnc(C3CCCNC3)n2CC1` (stereo unspecified) it is 30.4%.
For `Cc1ccc(CN2CCC3(C2)C(=O)N(CC(N)=O)c2ccccc23)s1` (stereo unspecified), the INHIBITION was found to be 32.5%.
As for `CCOc1ccc2oc(-c3cn(C)nc3C)c(O)c(=O)c2c1`, the figure is 25.9%.
As for `C[C@@H]1CN(CCOc2ccc(Cl)cc2)CC[C@@]1(O)C1CCOCC1`, the INHIBITION turned out to be -17.8%.
As for `CCN(CC)C(=O)Cn1c(-c2ccc(Cl)cc2)nc(C)c(CCO)c1=O`, the figure is -21.8%; as for `CC(NC(=O)NCCCn1cncn1)c1ccccc1F` (stereo unspecified), 11.9%.
With `CC(C)(NS(C)(=O)=O)c1nc(-c2ccc(F)c(F)c2)no1`, the INHIBITION is recorded as -7.02%.
The figure for `Cc1ccc(NC(=O)c2n[nH]c(-n3cnnc3)n2)cc1` is -5.59%; for `Cc1ccccc1CNC(C)c1ccc(OCC(=O)NC2CC2)cc1` (stereo unspecified) it is 7.08%; for `CCN(CC)S(=O)(=O)N1CCCC(c2nccn2Cc2ccncc2)C1` (stereo unspecified) it is 70.1%.
The figure for `c1ccc(CN2Cc3nccn3CC(Cn3cncn3)C2)nc1` (stereo unspecified) is -37.9%.
As for `Cn1cc(CN2CCOC3(CCCN(c4cccc(F)c4)C3)C2)cn1` (stereo unspecified), the figure is 73%; as for `CC(C)(C)c1cn(C2CCN(C3CCSC3)CC2)nn1` (stereo unspecified), 70.9%; as for `CCc1nc(Cn2c(=O)n(CC)c3ccccc32)no1`, 57.3%.
As to `N#Cc1ncn(CCC(=O)Nc2ccccc2F)n1`, the INHIBITION is listed as -3.77%.
The figure for `Cc1cccc(C(C)NCC2CCS(=O)(=O)CC2)c1` (stereo unspecified) is 64.4%; for `Cc1nnc(C[C@@H]2COC[C@H]3CN(C(=O)C4=CCCC4)C[C@@H]23)o1` it is 36.4%.
As for `CN1CC(c2ccccc2)CC12CCN(C(=O)c1c(Cl)cnn1C)CC2` (stereo unspecified), the figure is 55.1%.
The figure for `COC(=O)[C@H](CCSC)NC(=O)Cc1c(C)nn(-c2ccccc2)c1C` is 5.58%; for `Cc1noc(C)c1CN1CCCC(c2noc(C3CC3)n2)C1` (stereo unspecified) it is -12.2%.
Turning to `COc1ccc(CCC(=O)N2CCCC(n3cncn3)C2)cc1` (stereo unspecified), the INHIBITION turned out to be -7.35%.
As for `CCc1cc(NCCCC2CCOC2)n2nccc2n1` (stereo unspecified), the figure is 48.1%; as for `CC(C)(C)NC(=O)c1ccccc1NC(=O)c1ccncc1`, 30.1%.
The figure for `CCC[C@H]1CN(S(=O)(=O)c2ccccc2)C[C@@H]1N` is -2.34%; for `Fc1cnc(N2CCCC3(CCN(Cc4ccsc4)C3)C2)nc1` (stereo unspecified) it is 43.8%; for `N#Cc1ccc(S(=O)(=O)Nc2cnn(C3CCOCC3)c2)cc1` it is 5.51%.
As for `Cc1nc(COC[C@H]2CCC[C@@]23CN(C(C)C)CCO3)cs1`, the figure is 12.4%.
In the case of `Cc1cnc(C(=O)NCc2cccnc2OC(C)C)cn1`, the INHIBITION was determined as 33.7%.
As to `Fc1ccc(C2(CNCC(F)F)CCOC2)cc1` (stereo unspecified), the INHIBITION is on record as 22.5%.
In the case of `O=C(NCCc1ccc(Cl)s1)NCc1nnc2n1CCC2`, the INHIBITION was found to be 53.8%.
The figure for `CN(C)C[C@@H]1CCC[C@@H]2CN(c3cccnc3)C[C@@H]21` is -11%; for `Cc1nc(CCN(C)C(=O)CCNC(=O)c2ccccc2F)no1` it is 43.9%.
The figure for `COc1cccc(N2C(=O)CC3(CCNCC3)C2=O)c1` is 22.3%.
As for `CCC[C@@H]1CN(C(=O)c2cc(-c3cccs3)n(C)n2)C[C@H]1NS(C)(=O)=O`, the figure is 18.8%.
With `CCN1CCN(S(=O)(=O)N2CCc3ccccc3C2)[C@H]2CS(=O)(=O)C[C@H]21`, the INHIBITION is recorded as -40.4%.
The figure for `CNC(=O)c1cn[nH]c1C1(C)CCCN(CC2(O)CCCCC2)C1` (stereo unspecified) is 29.2%; for `CN(Cc1ccncn1)C(=O)CCc1[nH]nc2c1CCCC2` it is 33.9%.
As for `O=C(O)C1CCCN(c2nc3c(-c4ccccc4)csc3c(=O)[nH]2)C1` (stereo unspecified), the figure is 36.6%; as for `COc1ccccc1C(=O)N1Cc2cc(C)ccc2OCC1CN(C)C` (stereo unspecified), 60.3%; as for `CCN(CCOC)C(=O)c1ccc2c(c1)nc(N1CC[C@H](O)C1)n2C`, 1.74%.
As for `CCc1nc(N2CCOCC2)ncc1C(=O)NC(c1cccs1)C(C)C` (stereo unspecified), the INHIBITION came to 29.5%.
The figure for `O=C(Nc1c(N2CCCC2)cccc1N1CCCC1)c1cnccn1` is 48%.
Regarding `Cc1cccc(CN2CCC(c3nnsc3S(C)(=O)=O)CC2)n1`, the INHIBITION stood at 30.8%.
The figure for `O=C(c1ccc(S(=O)(=O)NCc2ccon2)cc1)N1CCNCC1` is 41.3%; for `CCOCC(=O)N1CCc2c(CN(C)C)nn(C(C)C)c2C1` it is 23.1%; for `OCCNc1nccc(-c2c[nH]nc2-c2ccncc2)n1` it is 41.2%.
As for `O=C1CC(c2ccncc2)C2(CCN(C(=O)c3ccc[nH]3)CC2)N1` (stereo unspecified), the figure is 33.5%.
In the case of `Cc1csc(CNc2nc3c(s2)c(C)nn3C)n1`, the INHIBITION stood at 8.03%.
On to `Cc1ccc(N2CCC3(CC2)CC(OCC(=O)N(C)C)CO3)nn1` (stereo unspecified), for which the INHIBITION was determined as 29%.
Regarding `Cc1ccc(NCC2(O)CCNCC2)cc1C`, the INHIBITION was determined as 23.1%.
As for `O=C(c1cc2c(s1)CCC2)N1CCCC1Cn1cccn1` (stereo unspecified), the figure is -18.8%; as for `Cc1ccc(-c2nnc(CN3CCn4c(nnc4C4CC4)C3)o2)cc1`, 52.3%.
The figure for `O=C(c1ccoc1)N1CC[C@@H]2O[C@H](COCc3ccccn3)CC[C@@H]21` is 34.1%; for `CCn1c(CC2CCN(S(=O)(=O)N3CCCCC3)CC2)nn(C)c1=O` it is 0.546%.
Take `CCCc1noc(CNC2CCCN(Cc3noc(C4CC4)n3)C2)n1` (stereo unspecified): the INHIBITION came to -37.7%.
As for `Cc1noc(CNc2ccccc2N2CCCCC2)n1`, the figure is 4.1%; as for `OC1(CNCc2ccc(F)c(C(F)(F)F)c2)CCOC1` (stereo unspecified), 3.69%.
The figure for `O=C(c1ncccn1)N1C[C@H]2CCC[C@@]2(COCC2CCOCC2)C1` is 0%; for `CCCn1cc(-c2cc(C(=O)N(C)C)c3ccc(OC)cc3n2)cn1` it is 29.85%; for `O=C(O)CSc1nnc(-c2ccn[nH]2)n1-c1ccccc1C(F)(F)F` it is 27.4%.
As for `CC(C1CC1)N(C)C(=O)c1ccc(-n2ncc(C#N)c2N)cc1` (stereo unspecified), the figure is -61.4%.
Take `CN1CCC/C1=N\S(=O)(=O)c1ccc(NC(=O)c2ccco2)cc1`: the INHIBITION is given as -67.3%.
As for `Cc1cc(C(=O)NCc2ccnc(N3CCN(C)CC3)c2)sc1C`, the figure is 36.45%; as for `COc1ccc(S(=O)(=O)NC(=O)COC2CCCC2)cc1`, -0.96%; as for `Cc1cc2n(n1)CC(CNC1CCN(Cc3ccccn3)CC1)CN2` (stereo unspecified), 50.2%.
For `Cc1nc2n(n1)CC(NCc1nc(C)c(C)o1)CC2` (stereo unspecified), the INHIBITION came to -67.9%.
As for `COc1ccc(OCC(C)NS(C)(=O)=O)cc1` (stereo unspecified), the figure is 0.472%; as for `Cc1ccc2nc(CSCC(=O)Nc3nnc(C(C)C)s3)cc(=O)n2c1`, 50.2%; as for `CCOCC(=O)N1C[C@H]2CC[C@@H](C1)N(Cc1ccccn1)C2=O`, 28.7%.
The figure for `CCc1cc(C(=O)N2CCCC2c2nc(C)c(F)c(O)n2)on1` (stereo unspecified) is 53%; for `Cc1ccccc1CC(=O)N1CCOCC1c1c(C)n[nH]c1C` (stereo unspecified) it is 41.65%.
